Screening data from PubChem BioAssay.
AmpC inh det = Promiscuous and Specific Inhibitors of AmpC Beta-Lactamase (assay with detergent) | 71,000 compounds, 0.09% hits | Potency, µM (titrated, usually from 28.7 µM) | purified AmpC, nitrocefin hydrolysis with detergent | AID 584, 2007 | P00811; active = well fitted curve in the direction sought with a large enough effect; inconclusive = small, poorly fitted or top-dose-only effect
Target sequence (P00811 whole entry, looked up): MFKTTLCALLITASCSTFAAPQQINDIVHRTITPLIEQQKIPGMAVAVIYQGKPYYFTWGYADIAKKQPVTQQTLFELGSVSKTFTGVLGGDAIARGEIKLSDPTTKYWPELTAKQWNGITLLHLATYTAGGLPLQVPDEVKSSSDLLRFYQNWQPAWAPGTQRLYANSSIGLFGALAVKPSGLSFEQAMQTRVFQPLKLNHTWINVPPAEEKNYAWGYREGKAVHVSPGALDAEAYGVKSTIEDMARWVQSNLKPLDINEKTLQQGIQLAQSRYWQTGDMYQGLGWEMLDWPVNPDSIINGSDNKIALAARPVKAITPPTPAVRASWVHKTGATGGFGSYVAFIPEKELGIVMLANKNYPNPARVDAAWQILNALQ
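E. coli AmpC (5.3 nM) in 20 mM phosphate pH 7.0 with 0.01% Triton X-100, preincubated 15 min RT with compound; nitrocefin (2 uL of 800 uM stock) hydrolysis followed by 480 nm absorbance every 20 s over 4 min.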
Anthrax LT inh = qHTS Assay for Anthrax Lethal Toxin Internalization; Cells, anthrax lethal toxin internalization, FRET ratio (460/530); Potency, µM (doses to about 40 µM), actives largely listed as inhibitors; 70,000 compounds, 0.67% hits; note: nearly all actives have a fitted effect of over 50% in size
AmpC inh no det = Promiscuous and Specific Inhibitors of AmpC Beta-Lactamase (assay without detergent); 71,000 compounds, 1.8% hits; Potency, µM (series often up to 28.7 µM); AID 585, 2007; AmpC nitrocefin hydrolysis, absorbance 480 nm, no detergent; P00811
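Enzyme, pH 7.0 phosphate. Compound titrations were pre-incubated with AmpC for 15 min at room temperature before nitrocefin (stock 800 uM) addition; product formation was recorded at 480 nm every 20 s for 4 min.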
SmPrx2 inh = Schistosoma Mansoni Peroxiredoxins (Prx2) | Potency, µM | 65,000 compounds, 0.07% hits | S. mansoni Prx2 activity coupled to TGR/GSH (TGR is thioredoxin glutathione reductase), NADPH fluorescence loss, qHTS | Schistosoma mansoni peroxiredoxin 2 (Prx2)
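Purified S. mansoni TGR and Prx2 in pH 7.4 phosphate buffer with EDTA and Tween-20 were preincubated with compounds for 15 min. Further NADPH/GSH was added, then a 2.5 mM H2O2 aliquot initiated turnover, followed kinetically by NADPH fluorescence.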
Of the large screens only hits and unclear results are named; the others gave an inactive call; [ ] = another dose, or the depositor's remark. A selection: hits, their analogues and other compounds. The true share with any hit is near 2.4%. Unless noted, calls come from the whole dose curve.

O=C1c2ccccc2C(Nc2ccccc2F)N1c1cccnc1 (stereo not drawn)	AmpC inh no det 4µM[single pt active]
CCc1cc2cc(C(=O)N3CCN(Cc4ccccc4)CC3)sc2s1	Anthrax LT inh 13µM (no result: SmPrx2 inh)
OC(CN1C2=NCCCN2c2ccccc21)c1ccc(Cl)cc1 (stereo not drawn)	Anthrax LT inh inconclusive, AmpC inh no det 4µM[single pt active]
CCc1cccc(NC2c3ccccc3C(=O)N2c2ccc(C)cn2)c1 (stereo not drawn)	Anthrax LT inh inconclusive
COc1ccc2c(c1)CCc1c(C(=O)NCCc3ccc(OC)c(OC)c3)noc1-2	SmPrx2 inh inconclusive
O=C(NCCc1ccccc1)c1noc2c1CCc1ccccc1-2	none
COCCCNC(=O)c1cc2c(-c3ccc(Cl)cc3)nn(C)c2s1	none
O=C(Cn1c(=O)n(Cc2ccco2)c(=O)c2ccccc21)Nc1cccc(Cl)c1	Anthrax LT inh 2.5µM, AmpC inh no det 2.5µM[single pt active]
Cn1nc(-c2ccc(Cl)cc2)c2cc(C(=O)NCCCN3CCCC3)sc21	Anthrax LT inh 2µM, AmpC inh no det 4µM[single pt active]
CS(=O)(=O)N1CCC[C@@]2(CCN(C(=O)Nc3cccc(C#N)c3)C2)C1	none
Nc1nc(Cl)nc2c1ncn2[C@@H]1O[C@@H](CO)[C@@H](O)[C@H]1O	Anthrax LT inh inconclusive
C[N+]1(C)CCc2cc3c(cc2[C@@H]1[C@@H]1OC(=O)c2c1ccc1c2OCO1)OCO3	none
CCC/C=C(\CCC)C(NS(=O)(=O)c1ccccc1)c1ccc(C(F)(F)F)cc1 (stereo not drawn)	Anthrax LT inh inconclusive, AmpC inh no det 13µM[single pt active]
N[C@H](Cn1ccc(=O)[nH]c1=O)C(=O)O	none
CCOc1cc2[nH]c(=O)n(CCCCC(=O)NC3CCCCC3)c(=O)c2cc1OCC	none
CCCCC(=O)Nc1cc(N(C)C)nc2ccccc12	none
CCN1CCCC1CNC(=O)c1cc2c(-c3cccc(OC)c3)nn(C)c2s1 (stereo not drawn)	Anthrax LT inh 16µM
N=C(N)CCNC(=O)[C@@H]1CCC(N)=N1	none
CCc1cccc(NC2c3ccccc3C(=O)N2c2cccnc2)c1 (stereo not drawn)	AmpC inh no det 4µM[single pt active]
COc1ccccc1CNC(=O)c1cc2c(=O)n(C)c3ccccc3c2n1C	AmpC inh no det 4µM[single pt active]
COc1cc2c(O)c3c(c(-c4ccc5c(c4)OCO5)c2cc1OC)C(=O)OC3	Anthrax LT inh 0.02µM
Cc1ccccc1N1C(=O)c2ccccc2C1Nc1cccnc1 (stereo not drawn)	AmpC inh no det 4µM[single pt active]
O=c1ccc2cc(O[C@@H]3O[C@@H](CO)[C@@H](O)[C@@H](O)[C@H]3O)c(O)cc2o1	Anthrax LT inh inconclusive
O=C(Cn1ncc2c(=O)oc3ccccc3c21)NCC1COc2ccccc2O1 (stereo not drawn)	AmpC inh no det 0.79µM
COc1cccc(C2=NOC(C(=O)Nc3cc(C)nn3-c3ccccc3)C2)c1OC (stereo not drawn)	Anthrax LT inh inconclusive, AmpC inh no det 4µM[single pt active]
Cc1ccc(-n2nnc3ccccc3c2=O)cc1C	Anthrax LT inh 13µM (no result: SmPrx2 inh)
CCC/C=C(\CCC)C(NS(=O)(=O)c1ccc(C(F)(F)F)cc1)c1ccccc1 (stereo not drawn)	none
COC(=O)c1ccc2c(c1)NC(=O)C1CCCN21 (stereo not drawn)	Anthrax LT inh inconclusive, AmpC inh no det 4µM[single pt active]
COc1cc(OC)c(C2=NOC(C(=O)Nc3cc(C)nn3-c3ccccc3)C2)cc1Cl (stereo not drawn)	Anthrax LT inh inconclusive
Nc1c(S(=O)(=O)O)cc(Nc2ccc(Nc3nc(Cl)nc(Nc4ccc(S(=O)(=O)O)cc4)n3)c(S(=O)(=O)O)c2)c2c1C(=O)c1ccccc1C2=O	AmpC inh det 13µM, Anthrax LT inh inconclusive
CN(C)c1ccc(/C=c2\sc3n(c2=O)CCCN=3)cc1	none
c1ccc(C2=Nn3c(nnc3-c3cc(-c4ccccc4)n[nH]3)SC2)cc1	Anthrax LT inh 13µM
Cn1nc(-c2ccc(Cl)cc2)c2cc(C(=O)N3CCC(N4CCCCC4)CC3)sc21	none
Nc1ccc(N)c(Cl)c1	none (no result: SmPrx2 inh)
N#Cc1sc2nc(-c3ccccc3)cc(-c3ccco3)c2c1N	Anthrax LT inh inconclusive, AmpC inh no det 6.3µM
CC(=O)n1nc(-c2ccco2)nc1SCc1ccccc1	Anthrax LT inh 7.9µM, AmpC inh no det inconclusive, SmPrx2 inh inconclusive
COC(=O)c1ccccc1NC1c2ccccc2C(=O)N1c1cccnc1 (stereo not drawn)	AmpC inh no det 4µM[single pt active]
COc1ccc(OCc2nnc3n2N=C(c2ccc(Br)cc2)CS3)cc1	Anthrax LT inh inconclusive, AmpC inh no det 4µM[single pt active]
COc1cccc(Cn2c(=O)c(-c3cccs3)nc3cnc(N4CCOCC4)nc32)c1	Anthrax LT inh inconclusive
Cc1ccccc1-c1ccc2ncnc(NCCN3CCOCC3)c2c1	none
CC(C)CCNC(=O)Cn1c(NCCC(C)C)nc2c1c(=O)n(C)c(=O)n2C	AmpC inh no det 2.5µM[single pt active]
CCC/C=C(\CCC)C(NS(=O)(=O)c1ccc(C(F)(F)F)cc1)c1ccc(C(=O)OC)cc1 (stereo not drawn)	AmpC inh no det 13µM
C/C=C(\C)C(=O)O[C@@H]1C(C)=C2[C@H]([C@@H]1OC(=O)CCCCCCC)[C@@](C)(OC(C)=O)C[C@@H](OC(=O)CCC)[C@@]1(O)[C@H]2OC(=O)[C@]1(C)O	Anthrax LT inh inconclusive
CC(C)C[C@@H](CC(=O)N[C@@H](CCC(=O)O)CC(=O)O)NC(=O)[C@@H]1CNCC[C@H]1NC(=O)C[C@@H](NC(=O)C[C@H](Cc1c[nH]c2ccccc12)NC(=O)[C@@H]1CNCC[C@H]1N)C(C)C	none
O=C(CSc1nnc(-c2cc3ccccc3cc2O)n1Cc1ccco1)c1ccc(F)cc1	Anthrax LT inh inconclusive, AmpC inh no det 10µM
O=C(Cn1ncc2c(=O)oc3ccccc3c21)NC1CC1	none
NC(N)=Nc1ccc2[nH]c3c(c2c1)C[C@]1(O)[C@@H]2Cc4ccc(O)c5c4[C@]1(CCN2CC1CC1)[C@H]3O5	none
CN(CC(=O)Nc1ccc(C#N)cc1)Cc1ccc(Cl)cc1	none
OC[C@H]1CCCN2CCCC[C@@H]12	none
CCCCN(CC)CCCNC(=O)c1cc2c(=O)n(C)c3ccccc3c2n1C	Anthrax LT inh 4µM
O=C(Cn1ncc2c(=O)oc3ccccc3c21)NCCCN1CCCC1=O	AmpC inh no det 4µM[single pt active]
COc1cccc(-c2nc(CS(=O)CC(=O)NC3CCCC3)c(C)o2)c1 (stereo not drawn)	AmpC inh no det 4µM[single pt active]
O=C(O)/C=C\c1cnc[nH]1	none
COc1cccc(NC(=O)CSc2nc(N)cc(N)n2)c1	none
COc1cc2c(=O)n(-c3ccc(C)cc3)c(=O)n(CC(=O)c3ccc4c(c3)OCO4)c2cc1OC	none
C[C@]12Cc3cn4c(nc3C=C1CC[C@H]1[C@@H]2CC[C@@]2(C)[C@H]1CC[C@@]2(O)C#N)nc1ccccc14	Anthrax LT inh inconclusive
Cn1c(C(=O)NCCN2CCCCCC2)cc2c(=O)n(C)c3ccccc3c21	Anthrax LT inh 1.6µM
O=C(CN1CC(c2ccccc2)CC1=O)Nc1ccc2c(c1)OCO2 (stereo not drawn)	none
Cn1c(C(=O)Nc2ccc3c(c2)OCO3)cc2c(=O)n(C)c3ccccc3c21	Anthrax LT inh inconclusive, AmpC inh no det 4µM[single pt active]
